Data reported in PubChem BioAssay AID1159580 (chemical genetic matrix, 2015).
Where “and” joins values, the source holds several entries; their conditions need not be identical. Equal values may be shown once. The whole screen tested about 5,500 compounds, of which about 2,000 (36%) were called active. Another 18% or so got no clear call; they are omitted. No stated cut-off is given here; in the data, active means normalized growth mostly below about 0.91 (no sharp cut-off); inconclusive means no clear call, values can overlap the other calls; inactive means mostly above about 0.92. The list shows a part of the results.

Assay: chemical genetic growth profiling, strain panel (AID 1159580);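 further: tested at 20 µM; growth read once vehicle control cultures reached saturation at 30 °C; 1 = growth at the plate median or of vehicle wells; lower values mean less growth of the strain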
Conditions: S. cerevisiae deletion strains, growth OD

Measured: normalized growth

COC(=O)C[C@H]1C(C)(C)[C@@H](O)[C@@H]2CC3=C4C=C(OC)O[C@@H](c5ccoc5)[C@]4(C)CCC3[C@@]1(C)C2=O (some centres not stated)
inactive: locus YAL021C, strain ccr4, hits give low values 0.996 | locus YAL026C, strain drs2, hits give low values 0.99 | locus YAL030W, strain snc1, hits give low values 1 | locus YBL061C, strain skt5, hits give low values 1.01 | locus YBR009C, strain hhf1, hits give low values 1.01 | locus YBR021W, strain FUR4, hits give low values 1.01 | locus YBR023C, strain chs3, hits give low values 0.997 | locus YBR171W, strain sec66, hits give low values 0.999 | locus YBR229C, strain ROT2, hits give low values 1 | locus YBR231C, strain swc5, hits give low values 1 | locus YBR279W, strain paf1, hits give low values 0.999 | locus YCL011C, strain gbp2, hits give low values 1.01 | locus YCL016C, strain dcc1, hits give low values 0.999 | locus YCL029C, strain bik1, hits give low values 0.978 | locus YCL061C, strain MRC1, hits give low values 1.01 | locus YCL069W, strain vba3, hits give low values 0.983 | locus YCR088W, strain abp1, hits give low values 0.99 | locus YDL005C, strain med2, hits give low values 0.989 | locus YDL035C, strain GPR1, hits give low values 1.01 | locus YDL040C, strain nat1, hits give low values 0.998 | locus YDL074C, strain BRE1, hits give low values 1.02 | locus YDL101C, strain DUN1, hits give low values 1 | locus YDL134C, strain PPH21, hits give low values 1.01 | locus YDL185W, strain tfp1, hits give low values 0.982 | locus YDL192W, strain arf1, hits give low values 0.991 | locus YDR001C, strain nth1, hits give low values 0.992 | locus YDR069C, strain doa4, hits give low values 0.998 | locus YDR101C, strain arx1, hits give low values 1 | locus YDR137W, strain rgp1, hits give low values 1.01 | locus YDR159W, strain sac3, hits give low values 0.998 | locus YDR162C, strain NBP2, hits give low values 0.987 | locus YDR195W, strain ref2 0.962 | locus YDR297W, strain sur2, hits give low values 0.994 | locus YDR318W, strain mcm21, hits give low values 0.995 | locus YDR334W, strain swr1, hits give low values 0.978 | locus YDR335W, strain msn5, hits give low values 0.994 | locus YDR388W, hits give low values 0.985 | locus YDR392W, strain spt3, hits give low values 0.992 | locus YDR502C, strain sam2, hits give low values 0.982 | locus YEL003W, strain gim4, hits give low values 0.994 | locus YEL037C, strain rad23, hits give low values 0.988 | locus YEL061C, strain CIN8 (second series), hits give low values 0.982 | locus YEL061C, strain CIN8, hits give low values 1 | locus YER015W, strain faa2, hits give low values 1 | locus YER016W, strain bim1, hits give low values 1.01 | locus YER110C, hits give low values 0.979 | locus YER111C, strain swi4, hits give low values 1 | locus YER155C, strain BEM2 (second series), hits give low values 1.02 | locus YER155C, strain BEM2, hits give low values 1 | locus YER167W, strain BCK2, hits give low values 1.02 | locus YFR010W, strain ubp6, hits give low values 0.982 | locus YGL078C, strain dbp3, hits give low values 0.984 | locus YGL086W, strain mad1, hits give low values 0.991 | locus YGL167C, strain pmr1, hits give low values 1.01 | locus YGL173C, strain kem1, hits give low values 1 | locus YGL227W, strain vid30, hits give low values 0.983 | locus YGL240W, strain doc1, hits give low values 1.02 | locus YGL248W, strain PDE1, hits give low values 0.999 | locus YGL253W, strain hxk2, hits give low values 0.993 | locus YGR078C, strain PAC10, hits give low values 1 | locus YGR135W, strain pre9, hits give low values 0.976 | locus YGR252W, strain gcn5, hits give low values 0.994 | locus YHR013C, strain ard1, hits give low values 1.01 | locus YHR027C, strain rpn1, hits give low values 0.994 | locus YHR030C, strain SLT2, hits give low values 0.96 | locus YHR079C, strain IRE1 (second series), hits give low values 0.992 | locus YHR079C, strain IRE1, hits give low values 0.968 | locus YHR094C, strain hxt1, hits give low values 0.987 | locus YHR129C, strain ARP1, hits give low values 1 | locus YHR142W, strain chs7, hits give low values 0.977 | locus YHR200W, strain rpn10, hits give low values 0.988 | locus YIL066C, strain RNR3, hits give low values 1.02 | locus YIL073C, strain SPO22, hits give low values 0.981 | locus YIL125W, strain kgd1, hits give low values 0.991 | locus YIR030C, strain dcg1, hits give low values 0.992 | locus YJL092W, strain hpr5, hits give low values 0.993 | locus YJL095W, strain BCK1 (second series), hits give low values 1 | locus YJL095W, strain BCK1, hits give low values 0.996 and 0.97 | locus YJL115W, strain asf1, hits give low values 0.985 | locus YJL129C, strain trk1, hits give low values 0.97 | locus YJL134W, strain LCB3, hits give low values 1.01 | locus YJL154C, strain vps35, hits give low values 0.978 | locus YJL164C, strain tpk1, hits give low values 0.997 | locus YJL166W, strain qcr8, hits give low values 0.995 | locus YJL168C, strain set2, hits give low values 0.983 | locus YJL187C, strain SWE1 (second series), hits give low values 1.01 | locus YJR043C, strain POL32, hits give low values 1.04 | locus YJR066W, strain TOR1, hits give low values 0.92 | locus YKL009W, strain mrt4, hits give low values 0.986 | locus YKL068W, hits give low values 0.996 | locus YKL085W, strain MDH1 (second series), hits give low values 0.975 | locus YKL085W, strain MDH1, hits give low values 0.975 | locus YKL160W, strain elf1, hits give low values 1.01 | locus YKL190W, strain CNB1, hits give low values 1 | locus YKR001C, strain vps1, hits give low values 0.992 | locus YKR026C, strain gcn3, hits give low values 0.972 | locus YKR091W, strain srl3, hits give low values 1 | locus YLL001W, strain dnm1, hits give low values 1 | locus YLL026W, hits give low values 1.01 | locus YLL041C, strain sdh2, hits give low values 1.02 | locus YLR027C, strain aat2, hits give low values 1 | locus YLR039C, strain RIC1, hits give low values 0.935 | locus YLR058C, strain SHM2, hits give low values 1.01 | locus YLR102C, strain apc9, hits give low values 0.987 | locus YLR113W, strain HOG1, hits give low values 0.998 | locus YLR221C, strain rsa3, hits give low values 0.998 | locus YLR258W, strain gsy2, hits give low values 0.993 | locus YLR262C, strain YPT6 (second series), hits give low values 0.959 | locus YLR262C, strain YPT6, hits give low values 0.857 | locus YLR268W, strain sec22, hits give low values 0.997 | locus YLR320W, strain mms22, hits give low values 1 | locus YLR342W, strain FKS1 (second series), hits give low values 1.02 | locus YLR342W, strain FKS1, hits give low values 0.999 | locus YLR357W, strain rsc2, hits give low values 1.01 | locus YLR370C, strain arc18, hits give low values 0.993 | locus YLR371W, strain rom2, hits give low values 0.983 | locus YLR384C, strain iki3, hits give low values 1 | locus YLR418C, strain cdc73, hits give low values 0.962 | locus YML016C, strain PPZ1, hits give low values 1.01 | locus YML032C, strain rad52, hits give low values 1 | locus YML120C, strain ndi1, hits give low values 0.998 | locus YML124C, strain tub3, hits give low values 0.992 | locus YMR058W, strain fet3, hits give low values 1 | locus YMR078C, strain ctf18, hits give low values 0.987 | locus YMR125W, strain sto1, hits give low values 0.993 | locus YMR129W, hits give low values 0.997 | locus YMR205C, strain PFK2, hits give low values 1.02 | locus YMR223W, strain ubp8, hits give low values 0.976 | locus YMR231W, strain pep5, hits give low values 0.997 | locus YMR307W, strain GAS1, hits give low values 1 | locus YNL067W, strain RPL9B, hits give low values 0.997 | locus YNL071W, strain lat1, hits give low values 0.978 | locus YNL183C, strain NPR1, hits give low values 0.938 | locus YNL209W, strain ssb2, hits give low values 0.985 | locus YNL233W, strain BNI4, hits give low values 1.01 | locus YNL248C, strain rpa49, hits give low values 0.97 | locus YNL250W, strain rad50, hits give low values 0.981 | locus YNL271C, strain bni1, hits give low values 0.985 | locus YNL298W, strain CLA4, hits give low values 0.984 | locus YNL307C, strain MCK1, hits give low values 0.98 | locus YNL322C, strain KRE1 (second series), hits give low values 1.01 | locus YNR049C, strain mso1, hits give low values 1 | locus YNR052C, strain pop2, hits give low values 0.979 | locus YOL006C, strain TOP1, hits give low values 1.03 | locus YOL012C, strain htz1 1.17 | locus YOL147C, strain pex11, hits give low values 0.986 | locus YOR001W, strain rrp6, hits give low values 0.989 | locus YOR061W, strain CKA2, hits give low values 1 | locus YOR069W, strain VPS5, hits give low values 1 | locus YOR070C, strain gyp1, hits give low values 0.987 | locus YOR080W, strain dia2, hits give low values 0.992 | locus YOR083W, strain WHI5, hits give low values 1.01 | locus YOR106W, strain vam3, hits give low values 0.98 | locus YOR136W, strain idh2, hits give low values 0.991 | locus YOR144C, strain elg1, hits give low values 0.992 | locus YOR184W, strain ser1, hits give low values 0.994 | locus YOR231W, strain MKK1, hits give low values 0.98 | locus YOR265W, strain rbl2, hits give low values 0.993 | locus YOR270C, strain vph1, hits give low values 0.86 | locus YOR290C, strain snf2, hits give low values 1.03 | locus YOR316C, strain cot1, hits give low values 0.981 | locus YPL051W, strain arl3, hits give low values 1.02 | locus YPL055C, strain LGE1, hits give low values 1.03 | locus YPL078C, strain atp4, hits give low values 0.985 | locus YPL106C, strain sse1, hits give low values 1.02 | locus YPL240C, strain hsp82, hits give low values 0.991 | locus YPL256C, strain CLN2, hits give low values 0.955 | locus YPR119W, strain clb2, hits give low values 0.982 | locus YPR141C, strain kar3, hits give low values 0.98 | locus YPR163C, strain tif3, hits give low values 0.981 | locus YPR167C, strain met16, hits give low values 0.983 | strain wtn01, hits give low values 1
